The text below walks through data of the supplement of paper PMC3545927.

The assay concerns the target furin, P09958. In words: furin cleavage Z-score vs untreated control; higher = more cleavage, active = 3.5 or more, inactive = 1 or less, 8 variable residues between constant flanks. How it is done: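 Multiplexed peptide-cDNA fusion cleavage assay. 8-mer variable peptides flanked by constant Cys-Ala (N-term) and Ala-Gly-Asn-Ala-Ser-Ala-Ser-Ala (C-term) and conjugated to a cDNA oligonucleotide were bead-immobilised via the N-terminus. They were treated with purified furin at a 1:10 enzyme:substrate ratio in 50 mM HEPES pH 7.5, 1 mM CaCl2, 100 mM NaCl for 7.5, 15 or 30 min. Released cDNA was counted by next-generation sequencing, and log counts versus no-furin controls were lowess-adjusted and converted to robust Z-scores.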

The other results are listed elsewhere or left out. The true hit rate is not given.

furin, P09958, sequence (P09958 whole entry, the tested form may be a part): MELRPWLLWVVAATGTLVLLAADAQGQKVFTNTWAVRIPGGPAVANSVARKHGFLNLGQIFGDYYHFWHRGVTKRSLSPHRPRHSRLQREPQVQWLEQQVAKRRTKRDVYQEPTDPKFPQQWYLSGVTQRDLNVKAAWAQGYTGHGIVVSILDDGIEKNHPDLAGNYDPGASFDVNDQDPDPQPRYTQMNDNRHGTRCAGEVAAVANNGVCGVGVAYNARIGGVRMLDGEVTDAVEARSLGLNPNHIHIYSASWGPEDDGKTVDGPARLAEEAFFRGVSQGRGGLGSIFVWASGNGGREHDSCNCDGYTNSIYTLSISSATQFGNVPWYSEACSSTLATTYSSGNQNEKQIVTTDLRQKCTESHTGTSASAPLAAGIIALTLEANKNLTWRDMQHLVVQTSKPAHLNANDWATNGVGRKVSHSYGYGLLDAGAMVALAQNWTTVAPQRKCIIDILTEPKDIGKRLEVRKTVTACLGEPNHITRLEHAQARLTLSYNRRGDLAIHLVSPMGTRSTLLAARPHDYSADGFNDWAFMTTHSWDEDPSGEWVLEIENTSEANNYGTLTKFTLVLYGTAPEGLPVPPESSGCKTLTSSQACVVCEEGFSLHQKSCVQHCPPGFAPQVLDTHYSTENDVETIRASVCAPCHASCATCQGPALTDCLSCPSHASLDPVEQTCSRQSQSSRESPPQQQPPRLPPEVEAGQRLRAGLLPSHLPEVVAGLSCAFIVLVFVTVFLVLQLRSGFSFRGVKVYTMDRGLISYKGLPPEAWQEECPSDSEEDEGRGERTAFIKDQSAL

For the sequence CAYVGGPLTNAGNASASA [HC1501], the “furin cleavage Z-score” value runs as follows: (7.5 min) -0.238 (inactive); (15 min) -0.463 (inactive); (30 min) -0.523 (inactive).
Consider CAQRVEFLVQAGNASASA [HC1470], for which the “furin cleavage Z-score” value by setting is: (7.5 min) -0.81 (inactive); (15 min) 1.84; (30 min) 0.832 (inactive).
Consider CAARGSPPSVAGNASASA [HC1256], for which the “furin cleavage Z-score” value by setting is: (7.5 min) 0.929 (inactive); (15 min) -0.707 (inactive); (30 min) 1.93.
Take CAETITLPQDAGNASASA [HC897]: the “furin cleavage Z-score” value (7.5 min) is -1.02 (inactive), the “furin cleavage Z-score” value (15 min) is 0.648 (inactive) and the “furin cleavage Z-score” value (30 min) is -1.05 (inactive).
CAHVVTSTWVAGNASASA [HC2155]: the “furin cleavage Z-score” value (7.5 min) is -1.33 (inactive), the “furin cleavage Z-score” value (15 min) is 0.00684 (inactive) and the “furin cleavage Z-score” value (30 min) was -0.368 (inactive).
CASTACSAHLAGNASASA [HC2503]: the “furin cleavage Z-score” value by setting is: (7.5 min) 0.199 (inactive); (15 min) 1.42; (30 min) -0.356 (inactive).
Consider CARMAWDMMMAGNASASA [HC319], for which the “furin cleavage Z-score” value (7.5 min) is -0.311 (inactive), the “furin cleavage Z-score” value (15 min) is -0.626 (inactive) and the “furin cleavage Z-score” value (30 min) was -0.966 (inactive).
Regarding CATLPALSTGAGNASASA [HC501], the “furin cleavage Z-score” value (7.5 min) was -1.14 (inactive), the “furin cleavage Z-score” value (15 min) was 0.758 (inactive) and the “furin cleavage Z-score” value (30 min) was -0.483 (inactive).
For CALKVPYFVRAGNASASA [HC614], in that order: -0.584 (inactive), 0.223 (inactive) and 0.218 (inactive).
For CAGASRSPRGAGNASASA [FS-237], the “furin cleavage Z-score” value (7.5 min) amounted to 3.32, the “furin cleavage Z-score” value (15 min) is 4.49 (active) and the “furin cleavage Z-score” value (30 min) is 5.42 (active).
Turning to CAGWLLSPRGAGNASASA [HC208], the “furin cleavage Z-score” value is, setting by setting: (7.5 min) 0.27 (inactive); (15 min) -1.63 (inactive); (30 min) 0.774 (inactive).
As to CAGAARLPRGAGNASASA [FS-777], the “furin cleavage Z-score” value is 0.571 (inactive) (7.5 min), 1.37 (15 min) and 2.25 (30 min).
The corresponding values for CADRSRTPRGAGNASASA [FS-759] are 3.99 (active), 4.25 (active) and 4.12 (active).
Turning to CAPERRDVCWAGNASASA [FS-1677], the “furin cleavage Z-score” value runs as follows: (7.5 min) -0.617 (inactive); (15 min) -1.12 (inactive); (30 min) 0.841 (inactive).
Turning to CASRCGSGPWAGNASASA [HC458], the “furin cleavage Z-score” value was -0.489 (inactive) (7.5 min), -1.8 (inactive) (15 min) and -0.818 (inactive) (30 min).
With CAWLKRQKRNAGNASASA [FS-318], the “furin cleavage Z-score” value (7.5 min) was 12.5 (active), the “furin cleavage Z-score” value (15 min) is 12.8 (active) and the “furin cleavage Z-score” value (30 min) is 10.3 (active).
In the case of CATWHRLRKGAGNASASA [FS-1427], the “furin cleavage Z-score” value by setting is: (7.5 min) -1.13 (inactive); (15 min) -0.138 (inactive); (30 min) -1.3 (inactive).
Consider CACGKRFKKNAGNASASA [FS-219], for which the “furin cleavage Z-score” value runs as follows: (7.5 min) 1.2; (15 min) -0.0472 (inactive); (30 min) 1.28.
On to CALRRRQKRQAGNASASA [FS-1234], for which the “furin cleavage Z-score” value (7.5 min) was 11.3 (active), the “furin cleavage Z-score” value (15 min) was 12.6 (active) and the “furin cleavage Z-score” value (30 min) is 9.62 (active).
For CAERRRQAGAAGNASASA [FS-1879], the “furin cleavage Z-score” value (7.5 min) was -0.934 (inactive), the “furin cleavage Z-score” value (15 min) was -0.697 (inactive) and the “furin cleavage Z-score” value (30 min) is -1.89 (inactive).
Regarding CALRRRLRKQAGNASASA [FS-362], the “furin cleavage Z-score” value (7.5 min) is 4.47 (active), the “furin cleavage Z-score” value (15 min) is 6.23 (active) and the “furin cleavage Z-score” value (30 min) was 5.78 (active).
Regarding CAFPDRVKRNAGNASASA [FS-770], the “furin cleavage Z-score” value is, setting by setting: (7.5 min) 3.16; (15 min) 3.37; (30 min) 3.96 (active).
For the sequence CAFDQGWGPIAGNASASA [HC393], the “furin cleavage Z-score” value is, setting by setting: (7.5 min) -0.624 (inactive); (15 min) -1.32 (inactive); (30 min) -0.893 (inactive).
CATTPCSGSGAGNASASA [HC1936]: the “furin cleavage Z-score” value by setting is: (7.5 min) -2.04 (inactive); (15 min) 2.2; (30 min) -0.763 (inactive).
For CASTPCSGHLAGNASASA [HC2536], the “furin cleavage Z-score” value was -0.918 (inactive) (7.5 min), -1.44 (inactive) (15 min) and -0.11 (inactive) (30 min).
The corresponding values for CATDNRSRKRAGNASASA [FS-1658] are -0.57 (inactive), 0.304 (inactive) and -1.94 (inactive).
For the sequence CAEVCTSTWVAGNASASA [HC2200], the “furin cleavage Z-score” value by setting is: (7.5 min) -1.07 (inactive); (15 min) -0.375 (inactive); (30 min) 0.694 (inactive).
On to CAAVEVDGAGAGNASASA [CS7], for which the “furin cleavage Z-score” value was 0.521 (inactive) (7.5 min), 0.0281 (inactive) (15 min) and -2.24 (inactive) (30 min).
For the sequence CASLKRDVSLAGNASASA [FS-2473], the “furin cleavage Z-score” value was -0.763 (inactive) (7.5 min), 0.0335 (inactive) (15 min) and 1.41 (30 min).
For CASLKRQKRQAGNASASA [FS-502], the “furin cleavage Z-score” value (7.5 min) was 11.6 (active), the “furin cleavage Z-score” value (15 min) is 12.1 (active) and the “furin cleavage Z-score” value (30 min) is 8.85 (active).
Take CAENPCHRPSAGNASASA [HC2341]: the “furin cleavage Z-score” value runs as follows: (7.5 min) -0.397 (inactive); (15 min) 1.48; (30 min) 0.0102 (inactive).
For CAKQGVSKRHAGNASASA [FS-261], in that order: 2.25, 2.44 and 3.51 (active).
For CALLRRGKRHAGNASASA [FS-51], the “furin cleavage Z-score” value was 11 (active) (7.5 min), 10.8 (active) (15 min) and 8.35 (active) (30 min).
As for CALYRLGAVQAGNASASA [HC973], the “furin cleavage Z-score” value reads like this: (7.5 min) 0.321 (inactive); (15 min) -0.642 (inactive); (30 min) 0.286 (inactive).
As to CASDGRGKRHAGNASASA [FS-1277], the “furin cleavage Z-score” value is 6.1 (active) (7.5 min), 6.45 (active) (15 min) and 6.27 (active) (30 min).
Consider CAEVIKGGRHAGNASASA [HC852], for which the “furin cleavage Z-score” value (7.5 min) is -2.02 (inactive), the “furin cleavage Z-score” value (15 min) is -1.42 (inactive) and the “furin cleavage Z-score” value (30 min) is -1.4 (inactive).
Take CALLRIPQAIAGNASASA [HC329]: the “furin cleavage Z-score” value runs as follows: (7.5 min) -0.657 (inactive); (15 min) -1.81 (inactive); (30 min) -0.194 (inactive).
Consider CAVQIVSTAAAGNASASA [HC690], for which the “furin cleavage Z-score” value runs as follows: (7.5 min) 0.498 (inactive); (15 min) -1.18 (inactive); (30 min) -0.374 (inactive).
Turning to CALLRRPFRQAGNASASA [FS-1361], the “furin cleavage Z-score” value is, setting by setting: (7.5 min) 2.8; (15 min) 1.06; (30 min) 3.65 (active).
Consider CANLLRVFRQAGNASASA [FS-468], for which the “furin cleavage Z-score” value was 0.426 (inactive) (7.5 min), -0.885 (inactive) (15 min) and 0.089 (inactive) (30 min).
With CASSNVSVAHAGNASASA [HC1554], the “furin cleavage Z-score” value (7.5 min) is -2.36 (inactive), the “furin cleavage Z-score” value (15 min) is -0.374 (inactive) and the “furin cleavage Z-score” value (30 min) was -0.657 (inactive).
Regarding CADCEVVTSTAGNASASA [HC2300], the “furin cleavage Z-score” value by setting is: (7.5 min) 0.556 (inactive); (15 min) 0.654 (inactive); (30 min) -0.729 (inactive).
On to CAQVCCSMSYAGNASASA [HC2002], for which the “furin cleavage Z-score” value reads like this: (7.5 min) -0.191 (inactive); (15 min) -0.875 (inactive); (30 min) 0.558 (inactive).
